Bim-Bcl-W – human Bim-Bcl-W interaction inhibition. Q92843. bead-based flow cytometry, Bim peptide-Bcl-W binding. actives 0.02% (n = 190,000). inhibition, % at 10 µM. AID 952;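 further: 0% = bound tracer without compound and 100% = peptide blocker; higher means less fluorescent Bim peptide bound to Bcl-W beads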
Bcl-B Bim block – disrupts Bim peptide binding to human Bcl-B; Q9HD36; bead-based flow cytometry; inhibition, % at 10 µM; actives 0.073% (n = 190,000); AID 951;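 further: 0% = tracer peptide without compound and 100% = reference inhibitor peptide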
Target sequence (Q9HD36 whole entry, looked up): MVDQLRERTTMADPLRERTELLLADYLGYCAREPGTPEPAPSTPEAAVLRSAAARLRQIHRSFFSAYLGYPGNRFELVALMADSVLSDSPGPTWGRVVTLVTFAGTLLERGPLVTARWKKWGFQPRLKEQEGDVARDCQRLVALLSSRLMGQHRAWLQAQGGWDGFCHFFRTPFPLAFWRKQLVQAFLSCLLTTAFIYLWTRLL
Bcl-2 Bim block – disrupts Bim peptide binding to human Bcl-2; inhibition, % at 10 µM; actives 0.06% (n = 190,000); P10415; Bead-based flow cytometry, Bim peptide-Bcl-2 binding; AID 950; in the data active means inhibition above about 40%;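 further: 0% = no compound wells with probe peptide and 100% = reference peptide inhibitor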
Bim-Bcl-XL – disrupts Bim peptide binding to human Bcl-XL; AID 1007; bead flow cytometry, fluorescence; actives 0.04% (n = 190,000); Q07817; inhibition, % at 10 µM
Target sequence (Q07817 whole entry, looked up): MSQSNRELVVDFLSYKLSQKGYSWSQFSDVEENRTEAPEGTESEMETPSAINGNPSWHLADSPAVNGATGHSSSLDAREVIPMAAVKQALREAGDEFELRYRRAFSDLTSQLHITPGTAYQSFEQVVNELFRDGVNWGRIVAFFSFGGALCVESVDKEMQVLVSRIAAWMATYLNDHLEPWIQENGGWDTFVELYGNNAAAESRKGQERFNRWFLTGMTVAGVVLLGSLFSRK
Bim-Bfl-1 – disrupts Bim binding to human Bfl-1. Q16548. Bead-based flow cytometry, Bim-Bfl-1 binding inhibition. actives 0.12% (n = 190,000). inhibition, % at 10 µM;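 further: 0% = wells without compound plus tracer and 100% = blocker peptide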
Bim-Bcl-XL DR – dose-response confirmed modulator of Bim binding to human Bcl-XL. shares compounds with Bim-Bfl-1. bead-based flow cytometry. inhibition of binding at 100 µM. 40 tested, under 10 active. AID 2084; call rule not given here
* hit, by the source's call. The list is not random: actives were taken first. Their share in the collection is about 0.19%. Unless noted, no stated cut-off is given here; in the data, active means inhibition above about 40%.

Results for O=C(O)c1ccc(/C=N/N2CCN(Cc3ccccc3)CC2)cc1 ?
Bim-Bcl-W: -2.0; Bcl-B Bim block: -7.0; Bcl-2 Bim block: -2.0; Bim-Bcl-XL: -5.0; Bim-Bfl-1: 0.0

Results for CC12CN(S(=O)(=O)c3ccccc3)CC(C)(CN(S(=O)(=O)c3ccccc3)C1)C2 ?
Bim-Bcl-W: 0.0; Bcl-B Bim block: -8.0; Bcl-2 Bim block: -10.0; Bim-Bcl-XL: -12.0; Bim-Bfl-1: -16.0

How did CCN(C(=O)COc1cc(=O)n(CC)c2ccccc12)c1cccc(Cl)c1 do in these assays?
Bim-Bcl-W: 5.0; Bcl-B Bim block: -6.0; Bcl-2 Bim block: -1.0; Bim-Bcl-XL: 7.0; Bim-Bfl-1: -8.0

Results for CNC(CC(=O)c1ccc([N+](=O)[O-])cc1)C(Cl)(Cl)Cl (stereo not given) ?
Bim-Bcl-W: 3.0; Bcl-B Bim block: 4.0; Bcl-2 Bim block: 11.0; Bim-Bcl-XL: 2.0; Bim-Bfl-1: 55.0*; Bim-Bcl-XL DR: 2.35

Results for CNC(=O)C1=C(C)NC(=S)NC1c1cc2c(cc1OC)CCCC2 (stereo not given) ?
Bim-Bcl-W: -1.0; Bcl-B Bim block: -9.0; Bcl-2 Bim block: 1.0; Bim-Bcl-XL: -2.0; Bim-Bfl-1: 3.0

How did CC/C(=N\NC(=O)c1ccc(CN(C)S(=O)(=O)c2ccc(C)cc2)cc1)c1ccc(OC(F)F)cc1 do in these assays?
Bim-Bcl-W: -3.0; Bcl-B Bim block: -6.0; Bcl-2 Bim block: -3.0; Bim-Bcl-XL: -4.0; Bim-Bfl-1: -1.0

What do the screens show for `CN(C(=O)Cc1noc2ccccc12)c1ccccc1`?
Bim-Bcl-W: -4.0; Bcl-B Bim block: -4.0; Bcl-2 Bim block: 2.0; Bim-Bcl-XL: -2.0; Bim-Bfl-1: 0.0

Results for Cc1cc2nn(-c3cccc4ccccc34)nc2cc1N ?
Bim-Bcl-W: 13.0; Bcl-B Bim block: -1.0; Bcl-2 Bim block: 15.0; Bim-Bcl-XL: 4.0; Bim-Bfl-1: 48.0*; Bim-Bcl-XL DR: 1.95

How did CC(=O)OCCCNc1cc(Sc2nc3ccccc3s2)c2nonc2c1[N+](=O)[O-] do in these assays?
Bim-Bcl-W: 11.0; Bcl-B Bim block: -4.0; Bcl-2 Bim block: 2.0; Bim-Bcl-XL: 3.0; Bim-Bfl-1: 48.0*; Bim-Bcl-XL DR: 4.68

How did S=c1[nH]cc(-c2ccccc2)n1-c1ccccc1Cl do in these assays?
Bim-Bcl-W: -3.0; Bcl-B Bim block: 26.0; Bcl-2 Bim block: -12.0; Bim-Bcl-XL: -4.0; Bim-Bfl-1: -14.0

How did CCC1CCCCN1Cc1cc(OC)c(O)c([N+](=O)[O-])c1 (stereo not given) do in these assays?
Bim-Bcl-W: 0.0; Bcl-B Bim block: -3.0; Bcl-2 Bim block: -5.0; Bim-Bcl-XL: -3.0; Bim-Bfl-1: 1.0

How did CCOc1ccc(C(=O)NCCC(=O)NCCCC(=O)O)cc1 do in these assays?
Bim-Bcl-W: 0.0; Bcl-B Bim block: -6.0; Bcl-2 Bim block: -7.0; Bim-Bcl-XL: -3.0; Bim-Bfl-1: -6.0

How did CC(=O)OCCNc1cc(SCc2ccco2)c2nonc2c1[N+](=O)[O-] do in these assays?
Bim-Bcl-W: 2.0; Bcl-B Bim block: -11.0; Bcl-2 Bim block: -1.0; Bim-Bcl-XL: -5.0; Bim-Bfl-1: 13.0

Results for Cc1ccc(OCc2nnc(NC(=O)c3ccco3)s2)cc1 ?
Bim-Bcl-W: 5.0; Bcl-B Bim block: -6.0; Bcl-2 Bim block: -10.0; Bim-Bcl-XL: 0.0; Bim-Bfl-1: -10.0

How did CCOc1ccccc1CNc1ccc(O)cc1 do in these assays?
Bim-Bcl-W: 23.0; Bcl-B Bim block: -15.0; Bcl-2 Bim block: 11.0; Bim-Bcl-XL: 4.0; Bim-Bfl-1: 44.0*; Bim-Bcl-XL DR: 0.0435

How did COc1ccccc1-n1c(-c2ccccc2)c[nH]c1=S do in these assays?
Bim-Bcl-W: 3.0; Bcl-B Bim block: -20.0; Bcl-2 Bim block: 3.0; Bim-Bcl-XL: -2.0; Bim-Bfl-1: 22.0; Bim-Bcl-XL DR: 2.08

What do the screens show for `O=C1c2ccccc2C(=O)N1CN(C(=O)COc1ccc(Cl)cc1Cl)c1cccc(F)c1`?
Bim-Bcl-W: 2.0; Bcl-B Bim block: 16.0; Bcl-2 Bim block: 0.0; Bim-Bcl-XL: -2.0; Bim-Bfl-1: -5.0; Bim-Bcl-XL DR: -1.37

How did COc1cc(N=c2ssnc2Cl)c(OC)cc1Cl do in these assays?
Bim-Bcl-W: 8.0; Bcl-B Bim block: -13.0; Bcl-2 Bim block: 3.0; Bim-Bcl-XL: 10.0; Bim-Bfl-1: 31.0

How did COc1cc(N=C2SSNC2Cl)c(OC)cc1Cl (stereo not given) do in these assays?
Bim-Bcl-XL DR: 10.5

How did O=C1c2ccccc2C(=O)N1c1cccc2cccnc12 do in these assays?
Bim-Bcl-W: 24.0; Bcl-B Bim block: 23.0; Bcl-2 Bim block: 30.0; Bim-Bcl-XL: 36.0; Bim-Bfl-1: 40.0*

How did COc1cc(CNc2ccc3[nH]c(=O)[nH]c3c2)cc(Br)c1OCC(=O)NC(C)(C)C do in these assays?
Bim-Bcl-W: 21.0; Bcl-B Bim block: -8.0; Bcl-2 Bim block: -3.0; Bim-Bcl-XL: 2.0; Bim-Bfl-1: 9.0; Bim-Bcl-XL DR: 2.86

How did Cc1ccc(SCC(=O)NC(=O)NCc2ccccc2)c(C)c1 do in these assays?
Bim-Bcl-W: -4.0; Bcl-B Bim block: -4.0; Bcl-2 Bim block: -2.0; Bim-Bcl-XL: -3.0; Bim-Bfl-1: -2.0

How did Cc1ccc(-c2cc(C(=O)Nc3nccs3)c3ccccc3n2)o1 do in these assays?
Bim-Bcl-W: 4.0; Bcl-B Bim block: -3.0; Bcl-2 Bim block: 11.0; Bim-Bcl-XL: 0.0; Bim-Bfl-1: 37.0; Bim-Bcl-XL DR: -0.506

Results for O=C(Nc1nnc(COc2ccc(Cl)cc2)s1)c1ccco1 ?
Bim-Bcl-W: -9.0; Bcl-B Bim block: -43.0; Bcl-2 Bim block: -2.0; Bim-Bcl-XL: -15.0; Bim-Bfl-1: 23.0; Bim-Bcl-XL DR: -5.02

Results for Cc1cc(C)c2c(c1)[C@@H]1C=CC[C@@H]1[C@H](c1ccc(S(=O)(=O)N3CCOCC3)cc1)N2 ?
Bim-Bcl-W: 25.0; Bcl-B Bim block: 6.0; Bcl-2 Bim block: 21.0; Bim-Bcl-XL: 10.0; Bim-Bfl-1: 53.0*
